Screening results as filed in PubChem BioAssay.
Only some compounds are listed: those with a hit (about 3.3% of all), similar ones and a draw of the others.
Anthrax LF inh2: blocks Bacillus anthracis lethal factor protease; P15917; multiplex microsphere protease cleavage assay, LF; inhibition, % at 10 µM; 0.12% of 360,000 active; AID 588501
Target sequence (P15917 whole entry, looked up): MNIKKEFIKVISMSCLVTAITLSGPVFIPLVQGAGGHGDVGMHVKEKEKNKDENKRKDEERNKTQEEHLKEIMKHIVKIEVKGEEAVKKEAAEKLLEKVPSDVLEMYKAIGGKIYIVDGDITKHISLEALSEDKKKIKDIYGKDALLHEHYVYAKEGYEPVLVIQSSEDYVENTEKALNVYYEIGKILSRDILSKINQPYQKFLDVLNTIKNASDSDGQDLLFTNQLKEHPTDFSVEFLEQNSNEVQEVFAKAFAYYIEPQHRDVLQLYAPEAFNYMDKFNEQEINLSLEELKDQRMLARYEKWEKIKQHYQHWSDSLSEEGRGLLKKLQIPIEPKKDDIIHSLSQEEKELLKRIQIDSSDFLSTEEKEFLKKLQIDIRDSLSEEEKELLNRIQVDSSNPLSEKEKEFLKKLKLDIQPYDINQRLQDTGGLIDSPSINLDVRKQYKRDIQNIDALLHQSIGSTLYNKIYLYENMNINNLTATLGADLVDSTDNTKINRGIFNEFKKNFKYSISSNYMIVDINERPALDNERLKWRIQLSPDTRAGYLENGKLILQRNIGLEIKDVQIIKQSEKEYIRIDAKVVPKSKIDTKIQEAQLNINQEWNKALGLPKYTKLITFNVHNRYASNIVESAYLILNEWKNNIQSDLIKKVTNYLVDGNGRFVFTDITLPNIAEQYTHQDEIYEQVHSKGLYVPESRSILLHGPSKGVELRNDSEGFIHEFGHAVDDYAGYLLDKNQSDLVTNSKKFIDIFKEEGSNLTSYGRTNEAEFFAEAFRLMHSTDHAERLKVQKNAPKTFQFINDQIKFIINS
Bead autofluor: flagged as autofluorescent in microsphere protease counterscreen. compound autofluorescence counterscreen, microsphere flow cytometry; hits give high values. fluorescence intensity (concentration not given with the values). 3.1% of 360,000 active; in the data active means fluorescence intensity above about 16000; inconclusive means no clear call, values can overlap the other calls
BoNT-F LC inh: BoNT F light chain protease inhibition; Multiplex microsphere protease cleavage assay, flow cytometry; inhibition, % at 10 µM; 0.22% of 360,000 active; AID 588497; in the data active means inhibition above about 35%, passing the limit was not always enough; inconclusive means no clear call, values can overlap the other calls
MazEF act: activators of E. coli MazEF toxin-antitoxin RNase. P0AE70. 0.32% of 350,000 active. activation, % at 20 µM. FAM/BHQ RNA-DNA oligo cleavage fluorescence, 5 h; in the data active means activation above about 50%
BoNT A protease: BoNT A light chain protease inhibition. multiplex microsphere protease substrate cleavage, flow cytometry. inhibition, % at 10 µM. 0.17% of 360,000 active. AID 588499
PriA SSB inh: inhibitors of Klebsiella pneumoniae PriA binding to SSB C-terminal tail; AlphaScreen SSBct-PriA binding, biotinylated peptide; inhibition, % at 33 µM; 0.6% of 430,000 active; in the data active means inhibition mostly above about 37%, no sharp cut-off; inactive means mostly below about 20%
Each line names hits and unclear results; the compound was inactive in the other large screens. Unless noted, no stated cut-off is given here; in the data, active means inhibition above about 30%; inconclusive means no clear call, values can overlap the other calls; inactive means below that.

O=C(CSc1nnc(Cc2ccccc2)o1)NCc1ccco1	Bead autofluor 21761
Cc1c(C(=O)N2CCS[C@H](c3ccccc3)CC2)cnn1-c1ccccc1	none (no result: Anthrax LF inh2, Bead autofluor, BoNT-F LC inh, MazEF act, BoNT A protease)
CC1=C(C(=O)N2CCOCC2)C(c2ccsc2)C2=C(CCCC2=O)N1 (configuration not stated)	Bead autofluor 22793
COc1ccc(CCN2C(=O)C3C4C=CC(C3C2=O)C2C(=O)N(CCc3ccc(OC)c(OC)c3)C(=O)C42)cc1OC (configuration not stated)	Bead autofluor 19991
O=C(NN=C/C=C/c1ccc([N+](=O)[O-])o1)c1cccs1	none (no result: Anthrax LF inh2, Bead autofluor, BoNT-F LC inh, MazEF act, BoNT A protease)
CNC(=O)COC(=O)c1cc(=O)[nH]c2ccccc12	Bead autofluor 23831
COc1ccc(-c2ccc(N3CCC(C(=O)NCc4ccccn4)CC3)nn2)cc1	none (no result: Anthrax LF inh2, Bead autofluor, BoNT-F LC inh, MazEF act, BoNT A protease)
COc1cc(C)c(Br)cc1S(=O)(=O)NCCc1ccccc1	none (no result: Anthrax LF inh2, Bead autofluor, BoNT-F LC inh, MazEF act, BoNT A protease)
Cc1nc(NC(=O)/C=C/c2ccc(Cl)cc2Cl)sc1C(=O)N(C)C	MazEF act 79
COc1cccc(/C=c2/s/c(=C(\C#N)C(=O)N3CCOCC3)n(-c3ccccc3)c2=O)c1	Bead autofluor 20549, BoNT A protease inconclusive (no result: PriA SSB inh)
COC(=O)C1=C(C)Nc2nnnn2C1c1cccs1 (configuration not stated)	Bead autofluor 19852
Cc1cccc(NC(=O)C2CCCN2C(=O)OCC(C)C)c1C (configuration not stated)	Bead autofluor 21398
CCCC(C(=O)NC1CCCC1)N(C(=O)Cn1nnc(-c2ccc(C)o2)n1)c1ccccc1F (configuration not stated)	none
CCc1ccc(N(C(=O)Cc2cccs2)C(C(=O)NC2CCCCC2)c2cn(C)nc2C)cc1 (configuration not stated)	Bead autofluor 23253, BoNT A protease inconclusive
O=C(OCc1ccc(COC(=O)c2cccnc2Cl)cc1)c1cccnc1Cl	none
Cc1cc(C)cc(Nc2nc(C)cc3nn(CC(=O)Nc4cccc(Cl)c4)c(=O)n23)c1	none (no result: Anthrax LF inh2, Bead autofluor, BoNT-F LC inh, MazEF act, BoNT A protease)
O=C(NCc1ccc2c(c1)OCO2)C1CC(=O)N(c2ccc(Cl)cc2)C1 (configuration not stated)	none
O=C(Nc1ccc(Cl)cc1)Nc1nc(C(=O)O)cs1	PriA SSB inh 87.0 (no result: Anthrax LF inh2, Bead autofluor, BoNT-F LC inh, MazEF act, BoNT A protease)
CN(C)c1cccc(C(=O)N2CCC(CSCc3ccco3)CC2)c1	PriA SSB inh 29 (no result: Anthrax LF inh2, Bead autofluor, BoNT-F LC inh, MazEF act, BoNT A protease)
CCOC(=O)N1CCN(C(=O)c2cc(-c3cc[nH]c3)n[nH]2)CC1	none (no result: Anthrax LF inh2, Bead autofluor, BoNT-F LC inh, MazEF act, BoNT A protease)
CC(=O)Nc1cccc(NC(=O)Nc2ccc(C(C)=O)cc2)c1	none
CCNC(=O)COc1cccc2ccccc12	Bead autofluor 21317
CC(NC(=O)c1cccs1)C1CCCO1 (configuration not stated)	none
CCOC(=O)/C(=C/C=C1\Sc2cc(C)c(C)cc2N1CC)C(C)=O	Bead autofluor 16482, BoNT A protease 40
Cc1c(NC(=O)c2cc(-c3ccc(F)cc3)on2)c(=O)n(-c2ccccc2)n1C	none
COc1ccc(S(=O)(=O)C2CCN(C(=O)Cn3nnc4ccccc43)CC2)cc1	none (no result: Anthrax LF inh2, Bead autofluor, BoNT-F LC inh, MazEF act, BoNT A protease)
CCn1nc(C)c(C(=O)Nc2cc(Oc3ccc(Cl)cc3)cc([N+](=O)[O-])c2)c1C	Bead autofluor 19896
Cc1ccc(C(=O)NCCN2C3=NC[C@H](Cc4ccc(O)cc4)N3C[C@H]2Cc2ccc(O)cc2)cc1Br	none
COc1ccccc1-c1nc(C)c(-c2ccc(SCC(=O)Nc3cccc(Cl)c3C)nn2)s1	none (no result: Anthrax LF inh2, Bead autofluor, BoNT-F LC inh, MazEF act, BoNT A protease)
CCOC(=O)C1CCN(C(=O)c2cccnc2Cl)CC1	Bead autofluor 20039
Sc1oc(-c2ccccc2)cc1C=Nc1ccccc1	Bead autofluor 24473, PriA SSB inh 40.8
CCOC(=O)C1CCCN(C(=O)CN2C(=O)c3ccccc3C2=O)C1 (configuration not stated)	Bead autofluor 20127, BoNT A protease inconclusive
O=C(CN1CCCC1)N1c2ccccc2Sc2ccc(C(F)(F)F)cc21	none
Cn1c(COc2ccccc2)nnc1SCc1nc2ccccc2[nH]1	none
Cc1ccccc1OCC(=O)Nc1ccc2c(c1)COC2=O	Bead autofluor 20173
Cn1c(SCC(=O)N2CCOCC2)nnc1-c1ccc(Cl)cc1Cl	Bead autofluor 23071
Cc1ccc(-c2nnc(N)s2)cc1	none
COc1cc(-c2nnc(-c3ccccc3)o2)cc(OC)c1OC	none
CCCN(CCC)C(=O)CC(c1ccc(F)cc1)c1ccco1 (configuration not stated)	none
CCC(=O)Nn1cnc2c(cnn2-c2cccc(Cl)c2)c1=O	none (no result: Anthrax LF inh2, Bead autofluor, BoNT-F LC inh, MazEF act, BoNT A protease)
